# Compound activity deposited in PubChem by National Center for Advancing Translational Sciences (NCATS).
# Sampled rows, rich in hits. Any-hit rate of the full collection: about 0.69%.
# Abeta rescue = restores growth of yeast expressing A-beta42 peptide | AID 1347071 | Potency, µM (titrated, usually from 46.1 µM), most hits filed as activators | yeast expressing A-beta42, growth rescue, OD600, 48 h; response scale: 0% DMSO, 100% iron-clioquinol control | 410,000 tested, 0.063% active; also: nearly all actives have a fitted effect of over 55% in size
#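 Yeast A-beta toxicity model in growth medium with pinned compounds, 48 h at 30 C; growth read as absorbance at 600 nm. Normalized to FeCl3/clioquinol equimolar mix (positive) and DMSO (negative).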
# Glioma ERSR ind = ER stress response induction in glioma | 420,000 tested, 0.02% active | AID 602332 | Potency, µM, inactives show at the top dose activation, usual class: activators | U87-MG GRP78 promoter luciferase reporter, 16 h; also: series mostly up to about 76 µM; % of control where 0% means no effect; nearly all actives have a fitted effect of over 35% in size
#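 Stably transfected U87-MG glioma cells carrying a GRP78-based luciferase sensor; 16 h compound incubation. Luminescence end-point read 10 min after Bright-Glo addition at room temperature.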
# FUS suppressor = rescues growth of FUS-expressing yeast; AID 1347120; 390,000 tested, 0.24% active; S. cerevisiae FUS-expressing, growth rescue, OD600, 24 h; Potency, µM (highest dose often 76.6 µM), most hits filed as activators;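 also: plate controls were DMSO vehicle for no effect and reference control for full effect; nearly all actives have a fitted effect of over 55% in size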
#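 Restored growth of FUS-toxic S. cerevisiae, read as 600 nm absorbance after 24 h at 30C in galactose medium (starting OD 0.005). Controls CP55940 and DMSO.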
# PINK1 expr mod = PINK1 expression modulation. PINK1 immunofluorescence, high-content cytometry, 24 h. Potency, µM (titrated, usually from 76.6 µM), inactives show at the highest dose activation (PINK1 increase), usual class: activators. 410,000 tested, 0.2% active; active = well fitted activation curve with a large enough effect; inconclusive = small, poorly fitted or top-dose-only effect; cell line not stated here; also: % of control where 0% means no effect; nearly all actives have a fitted effect of over 65% in size
#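 Stable cell line treated 24 h with compounds at 5 concentrations (CCCP controls), then fixed and immunostained for PINK1 plus nuclear and cell stains; PINK1 immunofluorescence quantified by laser-scanning microplate cytometry.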
# Vif-A3F inh = Vif-A3F binding inhibition; Potency, µM (doses to about 46.1 µM), for inactives: at the top dose activity, negative = active; HeLa A3F-eYFP + Vif (tagged APOBEC3F with the HIV-1 protein that degrades it), YFP fluorescence increase; 390,000 tested, 0.2% active; AID 602313; also: % of control where 0% means no effect; nearly all actives have a fitted effect of over 65% in size
#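 HeLa cells stably expressing Vif plus C-terminally eYFP-tagged A3F were seeded, incubated overnight at 37 deg C, dosed with compound, incubated overnight again at 37 deg C. Yellow fluorescence (Ex 488/Em 500-530) reported blocked Vif-mediated A3F-eYFP degradation.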
# Vif-A3G inh = Vif-A3G binding inhibition. AID 602310. HeLa A3G-eYFP + Vif (tagged APOBEC3G with the HIV-1 protein that degrades it), YFP fluorescence, overnight. Potency, µM (titrated, usually from 46.1 µM), without a hit: top-dose activity, negative = active, most hits filed as inhibitors. Q9HC16. 410,000 tested, 0.076% active; also: % is scaled to controls: 0 for no effect and ±100 for the full control effect; nearly all actives have a fitted effect of over 60% in size
# Target sequence (Q9HC16 whole entry, looked up): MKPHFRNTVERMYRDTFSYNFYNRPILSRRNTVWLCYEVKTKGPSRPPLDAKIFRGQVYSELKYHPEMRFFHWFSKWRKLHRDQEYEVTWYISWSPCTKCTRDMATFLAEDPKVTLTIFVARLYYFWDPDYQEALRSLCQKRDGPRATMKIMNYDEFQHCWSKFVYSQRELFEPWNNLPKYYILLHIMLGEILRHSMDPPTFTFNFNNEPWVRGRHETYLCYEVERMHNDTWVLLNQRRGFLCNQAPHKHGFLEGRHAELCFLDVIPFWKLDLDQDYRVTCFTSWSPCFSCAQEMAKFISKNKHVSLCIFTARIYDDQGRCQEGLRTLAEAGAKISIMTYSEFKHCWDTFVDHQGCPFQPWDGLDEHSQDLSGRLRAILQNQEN
#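 Read-out is eYFP fluorescence (Ex 488/Em 500-530) from Vif-expressing HeLa A3G-eYFP cells; more signal means A3G escaped Vif-mediated degradation. Cells plated overnight, compound pinned in, incubated overnight at 37 deg C.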
# Active calls of the source: *; i = inactive; ? = inconclusive; / = no result shown; [ ] = dose if it differs, or a comment. Unless noted, calls follow the shape of the dose curve; as a rule, active = well fitted curve in the direction sought with a large enough effect; inconclusive = small, poorly fitted or top-dose-only effect, or another doubt; inactive = no such curve, though single readings can be large; an effect the other way counts as inactive or inconclusive. Potency is read from the fitted curve at half-maximal effect.
SMILES,Abeta rescue,Glioma ERSR ind,FUS suppressor,PINK1 expr mod,Vif-A3F inh,Vif-A3G inh
CC[n+]1c(C=C2C=C(C)OC(C)=C2)sc2ccccc21,i,-3%,i,22µM*,?,5.6µM*
COC(=O)[C@]12C[C@H](CC(=O)NCC3CCCCC3)C(=O)N(Cc3ccc4c(c3)OCO4)C1=C[C@H](C(C)C)O[C@@H]2C1CC1,/,/,14µM*,/,/,/
COC(=O)[C@]12C[C@H](CC(=O)N3CCN(C(=O)C4CC4)CC3)C(=O)N(Cc3ccco3)C1=C[C@H](C1CCCC1)O[C@@H]2C,/,/,i,/,/,/
O=C(NCCCN1CCOCC1)c1cnn(-c2ncc3c(n2)-c2ccccc2CC3)c1C1CC1,/,1%,/,0%,/,/
Cc1cccc(Cn2nnc3c(=O)[nH]c(C4CCCN(C(=O)c5ccc(C(C)(C)C)cc5)C4)nc32)c1 (stereo not given),i,-10%,22µM*,-1%,1%,-13%
COC(=O)[C@@H]1CCCN1C(=O)c1cc(NC(=O)c2ccccc2)cc2ncn(C3CCCC3)c12,/,-3%,/,0%,/,/
C=C(c1ccc2ccccc2n1)c1cccs1,/,0%,/,/,/,5%
O=C(C=Cc1ccccc1)c1ccc([N+](=O)[O-])cc1,i,-2%,i,2%,1%,-3%
Cc1ccc(S(=O)(=O)N2CCOCC2)cc1NC(=O)COC(=O)CCc1c[nH]c2ccccc12,i,-5%,/,-4%,-10%,1%
CC(C)c1ccc(C2CC(c3ccc(Br)cc3)=NN2C(N)=S)cc1 (stereo not given),10µM*,3%,i,5%,-19%,1%
Cc1ccccc1-c1cccc(CN2CCc3nnc(C(C)NC(=O)c4cccnc4)n3CC2)c1 (stereo not given),/,-4%,/,2%,/,/
COc1ccc(CCNC(=O)C2CCN(S(C)(=O)=O)CC2)cc1OC,i,-2%,i,0%[38.3 µM],-2%,1%
Cc1cnc(C)c(-c2cc(F)cc3c2OC(CNC(=O)Cc2ccccc2C)C3)n1 (stereo not given),/,-5%,/,0%,/,/
Cc1ccccc1CN1[C@H](C)[C@H](c2ccccc2)OCCS1(=O)=O,/,-1%,/,/,/,-5%
Cc1cc(C)cc(NC(=O)/C=C/c2ccc([N+](=O)[O-])s2)c1,i,-3%,i,?,11µM*,?
CC(NC(=O)C1CCOCC1)c1nnc2n1CCN(Cc1cc3c(cc1Cl)OCO3)CC2 (stereo not given),/,-6%,/,1%,/,/
Cc1ccc(C)c(N2CCN(C(=O)CCC(=O)N3CCOc4ccc(Cl)cc43)CC2)c1,?,-5%,25µM*,-1%,-3%,3%
Cc1ccccc1OCC(=O)N/N=C/c1ccc([N+](=O)[O-])o1,i,-2%,i,?,6%,-10%
CN(C(=O)c1cnn(-c2ncc3c(n2)-c2ccccc2CCC3)c1C1CC1)C1CCOC1 (stereo not given),/,4%,/,0%,/,/
CC(=O)/C(N=Nc1cc(C)ccc1O)=C(\C)O,i,-1%,i,5%,25µM*,?
CCOC(=O)c1ccc(NC(=O)c2cn(-c3ccccc3)nc2-c2ccc(OC)c(OC)c2)cc1,i,0%,25µM*,1%,-6%,-2%
N#Cc1ccc(-c2cccnc2)nc1SCC(=O)Nc1sc2c(c1C#N)CCC2,i,0%,i,?,-11%,?
O=C(Nc1c(Cl)cccc1Cl)c1cc(=O)n(Cc2ccccc2)c(=O)[nH]1,i,-1%,i,10µM*,-2%,-7%
Cc1ccc(C(=O)Nc2ccc(S(=O)(=O)NC3=NCCCCC3)cc2)c(C)c1,i,2%,i,0%,0%,-4%
Cc1cc(C(=O)NCc2nc(-c3ccccc3NC(=O)C3CCCO3)oc2C)nc(C)n1 (stereo not given),/,-6%,/,0%,/,/
SMILES,Abeta rescue,Glioma ERSR ind,FUS suppressor,PINK1 expr mod,Vif-A3F inh,Vif-A3G inh
COc1ccc(CN(C)C(=S)Nc2ccc(Cl)cc2)cc1,11µM*,-5%,i,2%,6%,-15%
COc1cccc(CNC(=O)c2c(OC)cc(=O)n3c2CCN(C(=O)C2CC=CCC2)CC3)c1 (stereo not given),/,-2%,/,0%,/,/
COc1ccc2oc(=Nc3ccccc3)c(-c3nc4ccccc4[nH]3)cc2c1,i,3%,/,-1%,11µM*,-28%
CCCN1CCc2c(sc(NC(=O)c3ccc(S(=O)(=O)N(C)c4ccccc4)cc3)c2C(=O)NC)C1,i,-9%,i,4%,?,22µM*
CCC1CN(CCNC(=O)c2cscn2)Cc2cc(OC)ccc2O1 (stereo not given),/,-1%,/,-1%,/,/
O=C(NCc1nc2ccccc2[nH]1)C1=C[C@H](C2CCCCC2)C[C@H](OCc2ccc(CO)cc2)O1,i,-3%,20µM*,-1%,9%,0%
CCC1(C)Cc2c(sc3nnn(CC(=O)Nc4ccc(C)cc4)c(=O)c23)CO1 (stereo not given),i,-2%,i,10µM*,-7%,0%
COc1cc(OC)c(CN2CCOc3ccc(CN4CCC(O)CC4)cc3C2)c(OC)c1,/,-7%,/,0%,/,/
CC(C)NC(=S)N/N=C/c1sc(N2CCCCC2)nc1-c1cccs1,i,5%,i,0%,11µM*,?
COCC(=O)Nc1cc(C(=O)N[C@H]2CCCCNC2=O)c2c(c1)nc(-c1ccncc1)n2C,/,-2%,/,0%,/,/
COc1ccc(N2CC(O)=C(c3nc4ccccc4s3)C2=N)cc1,i,-3%,i,11µM*,-10%,-10%
COc1ccc(OC)c(/C=C/C(=O)N2CCN(S(=O)(=O)c3cc(C)ccc3C)CC2)c1,i,-5%,32µM*,0%,1%,1%
Cc1ccccc1C1C(C#N)=C2N=C(N)c3c(sc4c3CCCCC4)N2C2=C1C(=O)CC(C)(C)C2 (stereo not given),i,-2%,28µM*,?,?,?
CC1=C(C(=O)N(C(C)C)C(C)C)CC(CC(=O)NCc2cccc3ccccc23)C(=O)N1Cc1ccc(F)cc1 (stereo not given),i,-3%,18µM*,0%,/,-7%
N#C/C(=C/c1ccc(N2CCOCC2)o1)c1ccc(Cl)cc1,i,?,i,13µM*,?,7.1µM*
Cc1cc2c(c(-c3nc4ccccc4s3)c1)OC(CNC(=O)CCc1cccnc1)C2 (stereo not given),/,-2%,/,1%,/,/
COc1ccccc1C(=O)N(Cc1cc2cccc(C)c2nc1N1CCC(O)CC1)C1CC1,/,-3%,/,0%,/,/
